Experimental data: PubChem BioAssay AID540259 (Broad Institute, 2011)
Results with a measured potency or affinity are listed apart. Values without a mark were called inactive.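 The calls were made as follows: active = cell killing, meaning signal decrease, with fitted half-maximal dose at or below ten times the top valid tested dose; inconclusive = poor fit, or flat curve with 30 to 70% signal loss; inactive = the rest.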

test: HeLa cell cytotoxicity, dose response, cytotoxicity control for MITF activator project, CellTiter-Glo luminescence, cherry-pick samples (AID 540259); details: HeLa viability, CellTiter-Glo ATP luminescence, 24 h; series mostly up to 35 µM; activity change, negative = cytotoxicity: at the top concentration;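 also: 0% = DMSO neutral control and -100% = mitoxantrone positive control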

Structure (SMILES) | activity change, negative = cytotoxicity
CC(=O)c1sc(NC(=O)c2ccccc2F)nc1-c1ccccc1 | 11%
CCN(CC)c1ccc(C(=O)NNC(=O)c2cccn2C)cc1 | 6.62%
Cn1ccs/c1=N\C(=O)Nc1ccccc1 | 2.38%
O=C(Cc1cccs1)NCc1ccc(Cl)cc1Cl | 19.9%
COc1ccc(-c2nn(-c3ccccc3)cc2C#N)cc1 | 16.9%
Cc1ccccc1Nc1nc(N)nc(COC(=O)c2ccccc2)n1 | 11.2%
O=C(CC1CCCC1)Nc1ccc(Br)cc1 | -3.11%
Oc1nc(Nc2ccccc2)sc1/C=C1\C=Nc2ccccc21 | 4.73%
Clc1ccccc1OCc1nnc(-c2ccccc2Br)o1 | -2%
CCc1ccc2[nH]c3nc(C)cc(C)c3c(=O)c2c1 | -2.28%
CC(C)(C)C(=O)N1CCN(c2nc3ccccc3s2)CC1 | -0.769%
O=c1[nH]c(COc2ccccc2)nc2ccccc12 | 8.05%
CN(C)c1ccc(CSc2ccccc2)cc1 | 4.63%
COc1cc(/C=C/c2noc(-c3ccccc3O)n2)ccc1OC(C)=O | -3.83%
c1ccc(-c2ccc3[nH]ccc3c2)cc1 | -0.975%
CCN1CCN(c2ccc(NC(=O)c3cccc(F)c3)cc2Cl)CC1 | 4.94%
O=C(Nc1ccc2oc(-c3ccccc3)nc2c1)c1cccnc1 | 5.53%
Cc1ccc(CONC(=O)c2ccc(C)cc2)cc1 | 22%

Structure (SMILES) | activity change, negative = cytotoxicity
CCCC(=O)N/C(N)=N/c1nc2ccccc2o1 | 6.9%
O=C(N/N=C/c1ccsc1)c1ccc2c(c1)OCO2 | -0.009%
CCS(=O)(=O)N1Cc2ccccc2CC1C(=O)NCc1cccc(OC)c1 (stereo unspecified) | 3.08%
CCCCC(=O)Nc1sc2c(c1C#N)CC(C)(C)OC2 | 4.44%
c1ccc(-c2nc3ccccc3[nH]2)cc1 | -1.01%
Cc1nc2ccc(NC(=O)Cc3c(F)cccc3Cl)cc2s1 | 2.92%
CC(C)C(=O)Nc1cccc(-c2cnc3ccccc3n2)c1 | -9.42%
CC(=O)c1cnc2c(-c3cccc(Br)c3)cnn2c1C | -3.45%
CC(C)c1ccc(CNc2ncc(Br)cn2)cc1 | 10.1%
NNC(=O)c1ccc2nc(-c3ccc(Br)cc3)cn2c1 | 11.7%
Oc1oc(-c2ccccc2)nc1C=NCc1ccccc1 | 4.32%
Cc1ccc(/C=N/Nc2ccc(Cl)nn2)cc1 | 3.79%
COc1ccc(-c2cn3nc(C)c(C)nc3n2)cc1OC | 8.22%
CC(=O)N(c1ccccc1)c1nnc(-c2cnc(C)cn2)s1 | -1.1%
Cc1nn(-c2ccccn2)c2c1-c1nc(N)ncc1CC2 | -8.29%
C=CCSc1nncn1/N=C/c1ccc(OC)cc1 | 11.5%
Cc1noc(N)c1C(=O)Nc1ccc(C(C)(C)C)cc1 | -8.76%
COc1ccc2cc(-c3csc(-c4cccnc4)n3)ccc2c1 | -5.03%
